Records with an inconclusive call do not appear. Values without a mark were called inactive. Calls come from the whole dose curve; as a rule, active = well fitted inhibition curve with a large enough effect; inconclusive = small, poorly fitted or top-dose-only effect; inactive = flat fitted curve, though single readings scatter.
% is set by controls: 0 for no effect and ±100 for the full control effect.

Sequence of Calcium and integrin-binding protein 1 (Homo sapiens) (Q99828 whole entry, looked up): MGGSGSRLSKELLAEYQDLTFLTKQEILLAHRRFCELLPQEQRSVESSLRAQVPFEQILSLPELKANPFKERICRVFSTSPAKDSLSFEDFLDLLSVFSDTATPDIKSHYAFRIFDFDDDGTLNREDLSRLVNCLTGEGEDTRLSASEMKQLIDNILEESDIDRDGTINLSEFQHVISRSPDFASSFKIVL

This assay concerns the target Calcium and integrin-binding protein 1 (Homo sapiens) (UniProt Q99828). As to the kind of experiment: Primary qHTS for Identification of Calcium Integrin Binding Protein 1 (CIB1) Competitor (AID 1508620).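 Note: GST tagged CIB1 binding a fluorescein labelled alphaIIb integrin peptide tracer; top concentration of the series differs between compounds.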 Particulars: CIB1-GST / FITC-alphaIIb peptide fluorescence polarization; series mostly up to 57.7 µM; activity change, negative = inhibition: at the top concentration. The essentials: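 Fluorescence polarization competition: CIB1-GST (1 uM final) preincubated with compound 15 min at room temperature, then FITC-labeled alphaIIb peptide (100 nM final) added for another 15 min. Polarization read at Ex 480/Em 540.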
`CN1CC[C@@H](NC(=O)Nc2ccc(C#N)cc2)C[C@@H]1c1nc2ccccc2[nH]1`: the “activity change, negative = inhibition” value was -1.3% [at 114 µM]. As to `CCOC(=O)[C@H](CCc1ccccc1)N[C@@H](C)C(=O)N1C2CCCCC2C[C@H]1C(=O)O` (stereo partly specified), the “activity change, negative = inhibition” value was -1.92% [at 114 µM]. `C[C@H](NCc1ccc(OCc2ccccc2F)cc1)C(N)=O`: the “activity change, negative = inhibition” value is -4.88% [at 114 µM]. For `CC1(C)CCCC2(C)C1C(O)C=C(CO)C2(O)C(=O)O` (stereo unspecified) the value was 3.29% [at 114 µM]. On to `CC1=C(C)C(=O)OC(C(C)(O)C2CCC3C4CC=C5CC(OC6OC(COC7OC(CO)C(O)C(O)C7O)C(O)C(O)C6O)CC(O)C5(C)C4CCC32C)C1` (stereo unspecified), for which the “activity change, negative = inhibition” value is -5.35% [at 30.2 µM]. Take `O=C(OCC12OC1C=CC(OC(=O)c1ccccc1)C2O)c1ccccc1` (stereo unspecified): the “activity change, negative = inhibition” value was -14.9%. `C=C1CCC2C(C)(C)CC(=O)CC2(C)C1CCC(C)CCOC(C)=O` (stereo unspecified): the “activity change, negative = inhibition” value was -8.67%. For `CC[C@H]1OC(=O)[C@H](C)[C@@H](OC2C[C@@](C)(OC)[C@@H](O)[C@H](C)O2)[C@H](C)[C@@H](OC2O[C@H](C)C[C@H](NC)[C@H]2O)[C@](C)(O)C[C@@H](C)CN(C)[C@H](C)[C@@H](O)[C@]1(C)O` (stereo partly specified) the value was 1.68% [at 114 µM]; for `CC[C@H]1OC(=O)[C@H](C)[C@@H](O[C@H]2C[C@@](C)(OC)[C@@H](O)[C@H](C)O2)[C@H](C)[C@@H](O[C@@H]2O[C@H](C)C[C@H](N(C)C)[C@H]2O)[C@@](C)(O)C[C@@H](C)[C@@H]2N[C@@H](COCCOC)OC([C@H]2C)[C@]1(C)O`, 3.86% [at 114 µM]; for `COC1C2=C(COC2=O)C2(C)CCCC(C)(CO)C2C1OC(=O)c1ccccc1` (stereo unspecified), -13.4%. In the case of `C=C1CCC2(OC1)OC1CC3C4CC=C5CC(O)CC(O[C@@H]6OC[C@@H](O)[C@H](O)[C@H]6O)C5(C)C4CCC3(C)C1(O)C2C` (stereo partly specified), the “activity change, negative = inhibition” value was -2.96% [at 30.2 µM].

The record behind these values is PubChem BioAssay (NCATS).
